JMJD2A Tudor: inhibitors of human JMJD2A Tudor domain; AlphaScreen JMJD2A-Tudor / H3K4me3 peptide binding; Potency, µM (titrated, usually from 114 µM), for inactives: at the highest dose activity change, negative = inhibition, most hits filed as inhibitors; actives 4.4% (n = 390,000); AID 504339; note: % is set by controls: 0 for no effect and ±100 for the full control effect; nearly all actives have a fitted effect of over 50% in size
L3MBTL1 block: blocks human L3MBTL1. AID 485360. Potency, µM (series often up to 57.1 µM), without a hit: at the top dose activity, negative = inhibition, actives largely listed as inhibitors. AlphaScreen L3MBTL1–H3K9me1 peptide binding. Q9Y468. actives 0.66% (n = 230,000); note: % is set by controls: 0 for no effect and ±100 for the full control effect; nearly all actives have a fitted effect of over 60% in size
Target sequence (Q9Y468 whole entry, looked up): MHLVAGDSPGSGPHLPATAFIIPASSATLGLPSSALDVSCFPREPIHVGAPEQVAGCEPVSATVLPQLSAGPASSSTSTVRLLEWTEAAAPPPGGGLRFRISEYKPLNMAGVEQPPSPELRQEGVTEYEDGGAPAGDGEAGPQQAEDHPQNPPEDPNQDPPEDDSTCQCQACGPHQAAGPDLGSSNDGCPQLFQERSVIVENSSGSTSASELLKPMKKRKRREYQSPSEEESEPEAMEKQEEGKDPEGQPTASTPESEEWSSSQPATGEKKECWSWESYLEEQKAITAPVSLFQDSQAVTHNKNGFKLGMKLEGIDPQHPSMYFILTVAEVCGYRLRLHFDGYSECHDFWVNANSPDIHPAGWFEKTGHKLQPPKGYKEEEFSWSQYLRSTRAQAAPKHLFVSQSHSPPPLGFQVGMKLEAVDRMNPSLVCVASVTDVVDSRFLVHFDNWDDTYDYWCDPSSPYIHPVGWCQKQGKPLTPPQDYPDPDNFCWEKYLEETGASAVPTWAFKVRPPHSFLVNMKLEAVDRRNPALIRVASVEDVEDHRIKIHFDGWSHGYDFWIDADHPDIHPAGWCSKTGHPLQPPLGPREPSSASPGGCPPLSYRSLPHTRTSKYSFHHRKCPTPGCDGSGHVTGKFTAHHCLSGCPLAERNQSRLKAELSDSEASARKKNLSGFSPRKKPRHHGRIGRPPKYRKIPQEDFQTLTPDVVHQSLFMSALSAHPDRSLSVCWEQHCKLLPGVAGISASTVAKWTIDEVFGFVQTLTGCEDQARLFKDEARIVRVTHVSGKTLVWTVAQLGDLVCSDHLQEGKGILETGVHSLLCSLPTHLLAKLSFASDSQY
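First, the protein-peptide complex forms for 30 min at room temperature (L3MBTL1 50 nM, biotinylated H3K9me1 peptide 75 nM). Next, compounds are pin-transferred and incubated 30 min. Finally, AlphaScreen beads are added and read after 30 min.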
BAZ2B inh: BAZ2B (human) inhibition | AlphaScreen BAZ2B-H3K14Ac peptide displacement | Q9UIF8 | Potency, µM (highest dose often 114 µM), without a hit: at the highest dose activity change, negative = inhibition, usual class: inhibitors | actives 4.4% (n = 360,000); note: % is set by controls: 0 for no effect and ±100 for the full control effect; nearly all actives have a fitted effect of over 60% in size
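AlphaScreen displacement of biotin-H3(5-23)K14Ac peptide (50 nM final) from BAZ2B (50 nM final) in PBS pH 7.4, 0.01% Tween-20; complex preformed 30 min RT, then compounds (top 110 uM) 30 min RT, beads 20 min dark.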
G9a inh: blocks human histone lysine methyltransferase G9a | G9a H3K9 monomethylation, AlphaScreen, 2 h | actives 8.8% (n = 350,000) | Potency, µM (highest dose often 102 µM), inactives show at the highest dose activity, negative = inhibition, most hits filed as inhibitors | Q96KQ7 | AID 504332; note: % is set by controls: 0 for no effect and ±100 for the full control effect; nearly all actives have a fitted effect of over 75% in size
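Compounds were preincubated with 20 nM G9a for 15 min, after which biotinylated H3K9 peptide (500 nM) and SAM (20 uM) started a 2 h room-temperature reaction. Monomethylated product was quantified by antibody-based AlphaScreen chemiluminescence.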
HP1b binding inh: inhibitors of HP1-beta chromodomain binding to methylated histone tails | P83916 | AlphaScreen HP1-beta / biotin-H3K9me3 peptide binding | Potency, µM (highest dose often 114 µM), for the others: at the top dose activity change, negative = inhibition, actives largely listed as inhibitors | actives 0.56% (n = 390,000) | AID 540317; note: nearly all actives have a fitted effect of over 70% in size
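HP1-beta protein (50 nM final) preincubated 30 min at room temperature with biotinylated H3(1-18)K9me3 peptide (50 nM) in PBS pH 7.4, 0.01% Tween-20, then compound added for 30 min. AlphaScreen streptavidin donor/nickel chelate acceptor beads (10 ug/mL final), 30 min dark, luminescence read.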
Sfp inh: inhibitors of Bacillus subtilis Sfp phosphopantetheinyl transferase; Potency, µM, inactives show largest response in the series, negative = inhibition, hits mostly inhibitors; Biochemical Sfp PPTase activity, qHTS; actives 3.5% (n = 310,000);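 note: the enzyme is Sfp with the accession as filed and its product quenches rhodamine fluorescence; 0% = enzyme reaction without inhibitor and -100% = no enzyme wells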
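Fluorescence-quenching assay with 15 nM Sfp, 5 uM rhodamine-CoA and 12.5 uM BHQ-2-labelled ybbR peptide in pH 7.6 Hepes/MgCl2 buffer. Enzyme was pre-incubated with compound for 15 min at room temperature. Rate was taken from the 30-min fluorescence change (525/598 nm).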
* = called active by the depositor; [ ] = dose if it differs, or a comment. In the library only some 12% were active in any assay of this set; here they are far more common. Calls come from the whole dose curve; as a rule, active = well fitted curve in the direction sought with a large enough effect; inconclusive = small, poorly fitted or top-dose-only effect, or another doubt; inactive = no such curve, though single readings can be large; an effect the other way counts as inactive or inconclusive. Potency is the fitted concentration of half-maximal effect.

Cc1nnc(-c2ccccc2)c(=O)n1/N=C/c1c(O)ccc2ccccc12 was read as JMJD2A Tudor 56µM*, L3MBTL1 block inconclusive, BAZ2B inh 25µM*, G9a inh inconclusive, HP1b binding inh 3% and Sfp inh 13%.
Cc1cccc2c1-c1sc(C(=O)N3CCN(c4ccc(F)cc4)CC3)cc1CO2 was read as JMJD2A Tudor 1%, BAZ2B inh 0%, G9a inh 15%[59 µM] and HP1b binding inh 48%.
O=C(NCc1ccc(Cl)cc1)c1ncn[nH]1 was read as JMJD2A Tudor -8%, L3MBTL1 block -3%, BAZ2B inh 79µM*, G9a inh -5%, HP1b binding inh 30% and Sfp inh -7%.
Cc1[nH]n(-c2ccccc2)c(=O)c1N=Nc1ccccc1O was read as JMJD2A Tudor inconclusive, L3MBTL1 block -24%, BAZ2B inh inconclusive, G9a inh inconclusive, HP1b binding inh -39% and Sfp inh 0%.
Screening Cc1ccc(S(=O)(=O)N(C)C)cc1NC(=O)[C@H](Cc1ccccc1)N1C(=O)c2ccccc2C1=O returned JMJD2A Tudor -16%, L3MBTL1 block -1%, BAZ2B inh -6%, G9a inh 19%, HP1b binding inh 2% and Sfp inh -3%.
Screening COc1ccc(C=NNc2ccc(S(=O)(=O)Nc3ccccc3C(=O)O)cc2[N+](=O)[O-])c(OC)c1 returned JMJD2A Tudor 35µM*, L3MBTL1 block inconclusive and HP1b binding inh 20µM*.
For CCN1c2ccccc2NC2C1C(C(C)=O)C(=O)N2c1ccc(Cl)cc1 (centres undefined) the results were JMJD2A Tudor inconclusive, L3MBTL1 block -4%, BAZ2B inh inconclusive, G9a inh 45µM*, HP1b binding inh -11% and Sfp inh -7%.
O=C(Cc1ccc(Cl)cc1)Nc1ccc(N2CCN(C(=O)c3ccco3)CC2)cc1 was read as JMJD2A Tudor 25%[11.4 µM], L3MBTL1 block 33%[11.4 µM], BAZ2B inh -31%, G9a inh 7.9µM*, HP1b binding inh -15% and Sfp inh -3%.
COc1cccc(NC(=S)N2CCN(c3ccc([N+](=O)[O-])cc3)CC2)c1 was read as JMJD2A Tudor -10%, BAZ2B inh -31%, G9a inh 6%[59 µM], HP1b binding inh 7% and Sfp inh 29%.
c1ccc(-c2cc(-c3nn4c(-c5ccco5)nnc4s3)c3ccccc3n2)cc1 was read as JMJD2A Tudor inconclusive, L3MBTL1 block -4%, BAZ2B inh -5%, G9a inh inconclusive, HP1b binding inh -15% and Sfp inh inconclusive.
For CCN(CC)c1ccc(NC(=O)CN2CCN(S(=O)(=O)c3ccc(C(C)C)cc3)CC2)cc1 the results were JMJD2A Tudor 14µM*, BAZ2B inh 7.9µM*, G9a inh inconclusive and HP1b binding inh inconclusive.
Cn1c(O)c(N=NC(=O)CNC(=O)c2ccccc2)c2ccccc21 was read as JMJD2A Tudor -11%, BAZ2B inh -21%, G9a inh -6%, HP1b binding inh 13% and Sfp inh 9%.
For COc1ccc(NC(=O)c2c(NCc3cccs3)sc3c2CCC(C)C3)c(OC)c1 (centres undefined) the results were JMJD2A Tudor inconclusive, BAZ2B inh inconclusive, G9a inh inconclusive and HP1b binding inh -13%.
For O=C(Oc1ccc(C(=S)N2CCOCC2)cc1Br)c1ccccc1F the results were JMJD2A Tudor -30%, L3MBTL1 block -9%, BAZ2B inh -33%, G9a inh 10µM*, HP1b binding inh inconclusive and Sfp inh 22µM*.
For CCn1c(SCC(=O)c2ccc(O)c(O)c2)nnc1-c1ccccc1OC the results were JMJD2A Tudor 28µM*, L3MBTL1 block inconclusive, BAZ2B inh 79µM*, G9a inh inconclusive, HP1b binding inh inconclusive and Sfp inh -21%.
CC(=O)c1ccc(N2CCN(C(=O)c3cc4cc5cc(C)ccc5nc4s3)CC2)cc1 was read as JMJD2A Tudor -12%, BAZ2B inh 2%, G9a inh 4%[59 µM] and HP1b binding inh 21%[57 µM].
For CCOc1ccc(-c2nc(CSCC(=O)N3CCN(c4cccc(OC)c4)CC3)c(C)o2)cc1 the results were JMJD2A Tudor 56µM*, L3MBTL1 block -21%, BAZ2B inh inconclusive, G9a inh inconclusive, HP1b binding inh inconclusive and Sfp inh -5%.
Cc1nnc(SCc2cc([N+](=O)[O-])cc3c2OCOC3)n(N)c1=O was read as JMJD2A Tudor -9%, L3MBTL1 block -20%, BAZ2B inh -3%, G9a inh 2%, HP1b binding inh 41% and Sfp inh 11%.
COc1ccccc1Nc1nc(NCCCN(C)C)nc(N)c1[N+](=O)[O-] was read as JMJD2A Tudor inconclusive, L3MBTL1 block -29%, BAZ2B inh inconclusive, G9a inh 50µM*, HP1b binding inh -15% and Sfp inh -27%.
`CCC(C)(C)n1nnnc1C(c1ccc(OC)c(OC)c1)N1CCN(c2ccc(F)cc2)CC1` (centres undefined) gave JMJD2A Tudor inconclusive, L3MBTL1 block 0%, BAZ2B inh 6%, G9a inh 22µM*, HP1b binding inh -3% and Sfp inh inconclusive.
Screening Cc1ccc(-c2ccc(CCC(=O)O)n2-c2ccc(C(C)C)cc2)cc1 returned JMJD2A Tudor inconclusive, BAZ2B inh 40µM*, G9a inh 16µM* and HP1b binding inh inconclusive.
c1cc(-c2nnc(-c3ccncc3)o2)ccn1 was read as JMJD2A Tudor -17%, L3MBTL1 block -1%, BAZ2B inh -1%, G9a inh 0%, HP1b binding inh 12% and Sfp inh 1%.
`O=C(CSc1n[nH]c(-c2ccco2)n1)Nc1ccc(F)cc1` gave JMJD2A Tudor -18%, BAZ2B inh -4%, G9a inh 6%, HP1b binding inh -6% and Sfp inh 3%.
Screening COC(=O)/C(C#N)=C/c1c(N2CCN(c3ccc(OC)cc3)CC2)nc2c(C)cccn2c1=O returned JMJD2A Tudor 11µM*, BAZ2B inh inconclusive, G9a inh inconclusive, HP1b binding inh inconclusive and Sfp inh -1%.
`O=c1[nH]c(SCc2ccccc2)ncc1S(=O)(=O)c1ccccc1` gave JMJD2A Tudor -18% and HP1b binding inh 25%.
Screening CCN(CC)CCCNC(=O)Cc1csc2nc(-c3ccc(Cl)cc3)cn12 returned JMJD2A Tudor -29%, BAZ2B inh inconclusive, G9a inh 3%[59 µM] and HP1b binding inh 8%[57 µM].
Screening CC(=O)Nc1ccc(-c2cc(C(=O)O)c3ccc(C)cc3n2)cc1 returned JMJD2A Tudor -5%, L3MBTL1 block 0%, BAZ2B inh -12%, HP1b binding inh 20% and Sfp inh -23%.

Source: PubChem
